From PubChem BioAssay AID588726 (The Scripps Research Institute Molecular Screening Center, 2011)
In all, about 360,000 compounds went through this assay and about 8,200 (2.3%) were called active. No stated cut-off is given here; in the data, active means inhibition above about 27%; inactive means the rest. What follows is part of a selection rich in actives, with near analogues and random picks from the rest.

The compounds below were run against Fructose-bisphosphate aldolase (Mycobacterium tuberculosis (strain ATCC 25618 / H37Rv)) (UniProt P9WQA3) (assay: M. tuberculosis aldolase activity blockers – biochemical, fluorescence, strain H37Rv, primary screen (AID 588726;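 further: 0% = vehicle and 100% = reference inhibitor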)). Conditions: purified M. tuberculosis FBA, fluorescence read-out, at 1 µM, active compounds read high.
Chain of Fructose-bisphosphate aldolase (Mycobacterium tuberculosis (strain ATCC 25618 / H37Rv)) (P9WQA3 whole entry, looked up): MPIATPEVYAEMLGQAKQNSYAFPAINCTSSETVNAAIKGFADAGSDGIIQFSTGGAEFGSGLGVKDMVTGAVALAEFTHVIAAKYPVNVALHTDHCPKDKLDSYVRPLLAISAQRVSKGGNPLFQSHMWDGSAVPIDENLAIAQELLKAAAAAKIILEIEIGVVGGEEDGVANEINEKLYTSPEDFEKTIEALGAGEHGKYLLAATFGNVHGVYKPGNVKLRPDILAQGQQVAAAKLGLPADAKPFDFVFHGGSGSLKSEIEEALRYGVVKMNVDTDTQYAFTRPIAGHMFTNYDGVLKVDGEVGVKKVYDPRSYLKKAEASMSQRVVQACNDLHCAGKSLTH

Compound	inhibition
OCC(O)CN(c1ccccc1)c1ccccc1 (stereo not drawn)	5.53% (inactive)
CCc1cc(=O)oc2cc(OCC(=O)N3CCCc4ccccc43)ccc12	5.17% (inactive)
CN(C(=O)COc1nnc(-c2cccs2)c(-c2cccs2)n1)c1ccccc1	3.91% (inactive)
CN1C(=O)c2ccc(C(=O)Nc3ccc(Br)cn3)cc2C1=O	-2.34% (inactive)
COc1ccc(-c2cc(C(=O)N(C)Cc3ccccc3)c3ccccc3n2)cc1	69.9% (active)
OC[C@@H]1CN(Cc2cccs2)C[C@H](n2cnc3c(Nc4ccccc4)ncnc32)O1	44.8% (active)
CCCNC(=O)NC(=O)COC(=O)CC(NC(N)=O)c1ccc(Cl)cc1 (stereo not drawn)	-6.17% (inactive)
Cc1ccc2c(cnn2C(=O)CCC(=O)NC2CCCC2)c1	2.86% (inactive)
COc1ccc(C2NC(=O)c3ccccc3N2)cc1 (stereo not drawn)	67% (active)
CCCCCC1CC(COc2ccccc2)OC1=O (stereo not drawn)	-2.11% (inactive)
COc1ccc(-c2nc3cnccn3c2NC2CCCCC2)cc1-c1cccc(Cl)c1	24.3% (inactive)
CC1CC2=C(CC1/C=N/NC(N)=S)C(C)(C)CCC2 (stereo not drawn)	-2.62% (inactive)
Cc1cc(=O)oc2c3c(cc(OCC(=O)NCC(O)c4ccccc4)c12)OC(C)(C)CC3 (stereo not drawn)	49.2% (active)
O=C(NCc1cccnc1)Nc1cccc(NC(=O)NCc2cccnc2)c1F	2.23% (inactive)
C[C@@H](C(=O)Nc1ccc2ccccc2c1)[C@@H]1C[C@@]1(C)[C@@H](NC(=O)c1cccnc1)c1ccccc1	-0.2% (inactive)
Cn1nc(C(F)(F)F)cc1-c1ccc(/C=C(\C#N)C(=O)c2cccc(C(F)(F)F)c2)s1	0.1% (inactive)
CC1(C)CN(c2ccc(-c3ccnc4ncnn34)cc2)C1=O	809% [above what the read-out allows, likely interference] (active)
Cc1ccc(NC2(C#N)C(=O)Nc3ccccc32)cc1 (stereo not drawn)	-3.14% (inactive)
CC1CCN(C(=O)Cn2cc(C(=O)c3ccco3)c3ccccc32)CC1	-0.4% (inactive)
CCCOc1ccc2c3c(c(=O)oc2c1OCCC)CCC3	16% (inactive)

Compound	inhibition
CN1c2ccc(C=O)c3c(C=O)ccc(c23)N(C)C1(C)C	62.1% (active)
CC(C)C(=O)Nc1oc(-c2ccccc2)cc1C#N	1.2% (inactive)
CSc1cccc(NC(=S)N(C(C)C)C(C)c2ccccn2)c1 (stereo not drawn)	0.95% (inactive)
CCOc1ccccc1N(CC(=O)NC1CCCCC1)C(=O)CCCC(=O)Nc1ccccn1	-0.58% (inactive)
O=C(CC1SC(N2CCCC2)=NC1=O)Nc1ccc(C(=O)NCCc2ccc(F)cc2)cc1 (stereo not drawn)	-0.1% (inactive)
Nc1ccc2nn(-c3ccc(Cl)cc3)nc2c1	52.9% (active)
Cc1cccn2c(=O)c3cc(C(=O)NCC4CCCO4)c(=N)n(Cc4ccc(F)cc4)c3nc12 (stereo not drawn)	186% (active)
Cc1c(C)n2c(SCC(=O)N3CCCC3)nnc2[nH]c1=O	-0.46% (inactive)
Cc1cc(-c2ccccc2)nc(N2CCC(C(=O)NC34CC5CC(CC(C5)C3)C4)CC2)n1	170% (active)
CSc1ncccc1C(=O)OCc1ccc(Br)cc1	2.13% (inactive)
O=C(N/N=C\c1ccc(-c2ccc(Cl)c(Cl)c2)o1)C(=O)N1CCCC1	1.03% (inactive)
Cc1cc(-c2ccccc2)n2nc(C)c(-c3ccccc3)c2n1	4.02% (inactive)
COCCN(CCOC)c1nc(N)c2c(N)nc3c(c2c1C#N)CC(=O)N3Cc1ccc(Cl)cc1	32.8% (active)
COc1ccc(NC(=O)N2CCCC(C(=O)Nc3ccccc3OC)C2)cc1 (stereo not drawn)	1.71% (inactive)
O=C(Nn1c(-c2ccc(Cl)cc2)nc2ccccc2c1=O)c1cccnc1Cl	15% (inactive)
O=C(O)CCc1nc2cc(Cl)ccc2n(Cc2ccccc2)c1=O	1.59% (inactive)
COC(=O)c1sc(N)c(C(=O)OC)c1COC(=O)CNS(=O)(=O)c1ccc(C)cc1	1.77% (inactive)
CCC(=O)Nc1ccc2nn(-c3ccc(F)cc3)nc2c1	102% (active)
COC(=O)c1c(-c2cccs2)csc1NC(=O)CSc1ncnc2sc(C)c(C)c12	1.16% (inactive)
CCCCn1c(=S)[nH]c2ncccc2c1=O	0.66% (inactive)

Compound	inhibition
COC(=O)c1sc(N2CCN(Cc3ccccc3)CC2)nc1N	1.57% (inactive)
Cc1ccc(S(=O)(=O)N2CCN(C(=O)Cc3sc(C)nc3-c3ccc(F)cc3)CC2)c(C)c1	-0.33% (inactive)
CCCS(=O)(=O)Nc1c(C(=O)O)[nH]c2ccccc12	38.6% (active)
NC(=O)CCN1CCN(S(=O)(=O)/C=C/c2ccccc2)CC1	1.59% (inactive)
O=C(NCCCN1CCOCC1)c1cnn2c(-c3ccccc3)cc(-c3ccccc3)nc12	34.3% (active)
O=C(CN1C(=O)c2cccc3cccc1c23)Nc1ccccc1	1.33% (inactive)
Cc1nc(N2CCOCC2)c2c(C)c(C(=O)Nc3ccc(C(F)(F)F)cc3)sc2n1	2.82% (inactive)
COc1cccc(NC(=O)CN(C)C(C)C(=O)Nc2ccc(C#N)cc2)c1 (stereo not drawn)	1.24% (inactive)
Cc1c(NC(=O)C(C)OC(=O)c2ccccc2O)c(=O)n(-c2ccccc2)n1C (stereo not drawn)	-3.77% (inactive)
FC(F)Oc1ccccc1C1CC(c2ccc(Br)s2)Nc2ncnn21 (stereo not drawn)	1.95% (inactive)
COc1ccc(C2CC(c3ccccc3)=NN2C(=O)c2ccc(Cl)c([N+](=O)[O-])c2)cc1 (stereo not drawn)	-0.72% (inactive)
COc1ccccc1CNC(=O)COC(=O)CNS(=O)(=O)c1ccc(NC(C)=O)cc1	-1.17% (inactive)
Cc1ccc(S(=O)(=O)N2CCN(C(=O)c3ccccc3-c3nc4ccccc4s3)CC2)c(C)c1	1.65% (inactive)
Cc1cc(C(C)(C)C)cc(S(=O)(=O)Nc2ccc(C(=O)O)cc2)c1C	-1.68% (inactive)
COC(=O)c1cccnc1NC(=S)NC(C)C	-6.99% (inactive)
O=C1CC(Cc2ccc(Cl)cc2)C(=O)N1c1cc(Cl)ccn1 (stereo not drawn)	-3.99% (inactive)
O=S(=O)(c1ccc(Cl)cc1)c1nc(-c2ccccc2F)oc1NCCN1CCOCC1	-1.99% (inactive)
CC(C)(C)n1nc(Cc2cccc3ccccc23)c(C#N)c1N	-0.08% (inactive)
